The sample as a whole holds a higher share of hits than the screen did.
ST2 inh = IL1RL1 inhibition. Q01638. AlphaLISA ST2-Fc/biotin-IL-33 interaction, 1 h. inhibition, % for hits at 17 µM. actives 2.3% (n = 78,000); in the data active means inhibition above about 30%
Target sequence (Q01638 whole entry, looked up): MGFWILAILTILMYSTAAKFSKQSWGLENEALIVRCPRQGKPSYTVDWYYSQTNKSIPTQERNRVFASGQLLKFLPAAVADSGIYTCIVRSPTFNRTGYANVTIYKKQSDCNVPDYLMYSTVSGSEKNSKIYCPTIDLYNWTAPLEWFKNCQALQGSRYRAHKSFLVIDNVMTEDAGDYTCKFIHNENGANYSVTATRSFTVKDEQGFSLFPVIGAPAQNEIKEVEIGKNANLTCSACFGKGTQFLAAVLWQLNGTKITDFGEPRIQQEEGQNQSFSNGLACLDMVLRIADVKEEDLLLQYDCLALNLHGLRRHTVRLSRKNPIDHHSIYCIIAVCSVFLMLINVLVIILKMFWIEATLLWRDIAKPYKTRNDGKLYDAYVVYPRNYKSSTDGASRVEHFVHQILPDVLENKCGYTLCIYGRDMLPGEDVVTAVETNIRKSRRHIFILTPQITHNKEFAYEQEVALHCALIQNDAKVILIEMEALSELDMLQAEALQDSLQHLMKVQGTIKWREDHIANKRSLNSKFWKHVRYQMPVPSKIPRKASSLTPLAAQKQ
Starred values were filed as active, the others as inactive; i = inactive; ! = not confirmed by another sample.

SMILES | ST2 inh
C=COCCNC(=O)C(=O)Nc1cccc(C(F)(F)F)c1 | i
CC(C)CC(C(=O)Nc1cccc(Cl)c1)N1C(=O)c2ccccc2C1=O (stereo not drawn) | i
C=CCC(CC=C)(NS(=O)(=O)c1ccc(NC(C)=O)cc1)c1ccccc1 | i
CC(=O)c1cccc(NC(=O)C(Cc2ccccc2)NS(=O)(=O)c2cccs2)c1 (stereo not drawn) | i
COC[C@H](C)Nc1nc(CCN)nc2sc(C)c(C)c12 | i
O=C(C1c2ccccc2C(=O)N2CCc3ccccc3C12)N1CCN(c2ccc(F)cc2)CC1 (stereo not drawn) | i
O=C(C1CCOCC1)N1CC[C@H]2[C@H](CCCN2C(=O)/C=C/c2cccc(F)c2)C1 | i
CC12CCC3C1C(c1c(cc(O)c(C(=O)c4ccccc4)c1O)O2)C3(C)C (stereo not drawn) | 31%*
COc1ccc(S(=O)(=O)N=C2C=C(Nc3ccccc3OC)C(=O)c3ccccc32)cc1 | 94%*
COc1ccc(C(C)(C)NC(=O)c2nc[nH]c2C)cc1OC | i
O=C1Nc2ccc(-c3ccccc3)cc2C(=O)N2CCN(C(=O)c3cccc(F)c3)C[C@H]12 | i
O=C(CSc1nc2c([nH]c3ccccc32)c(=O)n1-c1ccc(Cl)cc1)Nc1nccs1 | 31%*
O=C(O)c1ccc(N2CCCC2)c([N+](=O)[O-])c1 | i
CC(=O)c1ccc(NC(=O)c2cc(-c3ccc4c(c3)OCO4)on2)cc1 | 31%*
COc1ccc2oc(=O)c3c(c2c1)CC(C(F)(F)F)S3 (stereo not drawn) | i
Brc1cccc(OCCCCN2CCOCC2)c1 | i
COc1ccc(S(=O)(=O)N=C2C=C(Nc3ccccc3)C(=O)c3ccccc32)cc1 | 85%*
Cc1cccc(C2=N/C(=C\c3ccc(C)o3)C(=O)O2)c1 | 53%*
O=[N+]([O-])c1cc(Nc2ccccc2)c(C=Nc2ccccc2)c([N+](=O)[O-])c1 | 66%*
O=C(Cn1nc(-c2ccccc2)ccc1=O)NCc1cccnc1 | i
CCOC(=O)C1=C(N)OC2=C(C(=O)CC(c3ccccc3)C2)C1c1ccc(OC)cc1 (stereo not drawn) | i
COc1ccc(NC(=O)C2CC(=O)N(C)C(=Nc3ccc(F)cc3)S2)cc1 (stereo not drawn) | i
CC(C)c1nccn1CCCNC(=O)c1ccc(N2CCSCC2)nc1 | i
CCCCOc1ccc(-c2noc(-c3ccc(OC)c(OC)c3)n2)cc1 | i
CCOC(=O)Cn1c(=O)oc2cc(Cl)ccc21 | i
SMILES | ST2 inh
CN(Cc1ccccc1)C(=O)c1cc(-c2ccc3c(c2)OCO3)on1 | i
O=C(O)CCCC(=O)N1N=C(c2ccc(Br)cc2)CC1c1ccc(Cl)cc1 (stereo not drawn) | i
COc1ccc(-n2c(SCC(N)=O)nc3c([nH]c4ccccc43)c2=O)cc1 | i
O=C(c1ccc(C2CCCO2)s1)N1C[C@@H]2[C@H](C1)[C@H]1CC[C@@H]2O1 (stereo partly drawn) | i
CCCCOC(=O)C1=C(C)N(C)C(=O)NC1c1ccccc1 (stereo not drawn) | i
CCOc1cccc(S(=O)(=O)N=C2C=C(C(C)(C)C)C(=O)C(C(C)(C)C)=C2)c1 | i
Brc1cccc(OCCCN2CCCCC2)c1 | i
CC1=NN(c2ccccc2)C(=O)/C1=C/c1ccc(O)c(Cl)c1 | i
CC(C)CCNC(=O)C1CCN(S(C)(=O)=O)CC1 | i
CCc1cc2c(=O)c(-c3nc(C)cs3)c(N)oc2c(CN2CCOCC2)c1O | i
CN(Cc1ccccc1)C(=O)C(Cc1ccccc1)NS(=O)(=O)c1cccs1 (stereo not drawn) | i
O=[N+]([O-])c1cc(C(F)(F)F)ccc1NCCc1ccccc1 | 33%*
COc1cc(C)ccc1S(=O)(=O)N1CCc2nc(C)n(C)c(=O)c2CC1 | i
CCOc1cc(/C=C2/SC(=Nc3ccccc3)NC2=O)ccc1OC | i
COc1cncc(-c2ccc(-c3ccn[nH]3)cc2)c1 | i
Oc1oc(-c2ccc(Cl)cc2)nc1C=Nc1cc(Cl)ccc1Cl | i
CCc1ccc(NC(=O)c2ccc(N(Cc3ccccc3)S(C)(=O)=O)cc2)cc1 | i
CCc1ccc(S(=O)(=O)NCC(=O)O)cc1 | i
CC1CCCN(C(=O)c2cc3c(=O)n4ccccc4nc3n2C)C1 (stereo not drawn) | i
C=CC1C(OC2OC(CO)C(O)C(O)C2O)OC=C(C(=O)O)C1CC(=O)O (stereo not drawn) | i
CCc1nc(C)c(C(=O)N2CC[C@@H](c3sccc3C)[C@H](O)C2)o1 | i
O=C1N/C(=N/O)S/C1=C/c1ccc([N+](=O)[O-])cc1 | i
CC1CN(c2c3c(c(C#N)c4nc5ccccc5n24)CCC3)CC(C)O1 (stereo not drawn) | i
O=C1C(=Cc2ccc3c(c2)OCO3)C(=O)c2ccccc21 | i
Nc1ccnn1-c1ccccc1 | i
SMILES | ST2 inh
Cc1[nH]nc(NN)c1Cl | 55%*
Oc1oc(-c2ccccc2F)nc1C=Nc1ccc(Cl)cn1 | 32%*
OC1(c2ccccc2)CCN(Cc2cnc3c(-c4ccccc4)cnn3c2)CC1 | 33%*
CCc1ccc(N(CC)S(=O)(=O)c2cccc3nonc23)cc1 | i
O=[N+]([O-])c1cc(N=Cc2nc(-c3ccccc3F)oc2O)ccc1Cl | i
O=C(NCc1ccccn1)c1ccc2c(Cl)c3c(nc2c1)CCCC3 | i
CCC(c1ccccc1)c1nc(-c2cccc([N+](=O)[O-])c2)no1 (stereo not drawn) | 30%*
Cn1cc(/C=C2\C(=O)NN(c3ccccc3)C2=O)c2ccccc21 | i
COc1ccccc1NC(=O)Nc1cccc2cccnc12 | i
COc1ccc(CC(=O)N2CC[C@@H](CC(=O)O)[C@@H](CCN3CCN(c4ccccn4)CC3)C2)cc1 | i
CCOc1ccc(NC(=O)C2CCCN2S(=O)(=O)c2ccc3c(c2)CCCC(=O)N3)cc1 (stereo not drawn) | i
OC1(C(F)(F)F)CC(c2ccc(Cl)cc2)=NO1 (stereo not drawn) | i
Cc1cc(N2N=C(c3ccccc3)CC2=O)nc(-c2ccccc2O)n1 | 31%*
CCOC(=O)c1ccc(-c2ccc(/C=C/c3[nH]c(=O)[nH]c(=O)c3[N+](=O)[O-])o2)cc1 | i
COc1ccc(-n2nc3c(c2NC(=O)c2cc(OC)c(OC)c(OC)c2)CS(=O)C3)cc1 (stereo not drawn) | i
O=C(O)c1cccc(NS(=O)(=O)c2ccccc2)c1 | i
Cn1c(=O)c2c(nc(NCc3ccc4c(c3)OCO4)n2Cc2ccc(Cl)cc2)n(C)c1=O | i
COc1ccc2nc(N=C(N)NC(=O)Nc3ccccc3)nc(C)c2c1 | i
Cc1ccc2nc(-c3ccc(C)o3)c(Nc3ccccc3)n2c1 | i
COc1cc(NC(=O)/C=C/c2ccccc2)c2ncccc2c1 | 35%*
O=C(CN1C(=O)CCSc2ccccc21)Nc1ccc(Br)cc1 | i
COc1ccccc1NC(=O)c1cc(S(=O)(=O)N2CCOCC2)c(Cl)cc1Cl | i
CCOC(=O)C1CCN(C2CCN(c3nncc(-c4ccccc4)n3)CC2)CC1 | i
CC(=O)NC(C)C(=O)CCCCC(C)C(=O)O (stereo not drawn) | i
Cc1ccc(N=Cc2nc(-c3ccccc3F)oc2O)c([N+](=O)[O-])c1 | 34%*
c1ccc(C2=NC3(CCCC3)N=C2c2ccccc2)cc1 | i

Screening results (PubChem BioAssay)
